“And” between values parts separate entries of the source, which are not always exact repeats. Identical values can stand only once. Records with an inconclusive call do not appear. Entries that show only a call come without a potency. A structure can be active in one record and inactive in another. The source made the active and inactive calls. Calls follow the shape of the dose curve; as a rule, active = well fitted inhibition curve with a large enough effect in the repeat runs; inconclusive = weak or mixed curves; inactive = no such curve, though single readings can be large or run the other way.
Potency is read from the fitted curve at half-maximal effect.

This assay deals with Cytochrome P450 1A2 (Homo sapiens) (UniProt P05177). Briefly: Cytochrome P450 Family 1 Subfamily A Member 2 (CYP1A2) small molecule antagonists: luciferase reporter qHTS assay (AID 1671199). Also: nearly all actives have a fitted effect of over 50% in size. The conditions noted are these: P450-Glo CYP1A2 enzyme, luciferin luminescence, 1 h; series mostly up to 115 µM. The text has this: National Center for Advancing Translational Sciences [NCATS]
Cytochrome P450 1A2 (Homo sapiens), sequence (P05177 whole entry, looked up): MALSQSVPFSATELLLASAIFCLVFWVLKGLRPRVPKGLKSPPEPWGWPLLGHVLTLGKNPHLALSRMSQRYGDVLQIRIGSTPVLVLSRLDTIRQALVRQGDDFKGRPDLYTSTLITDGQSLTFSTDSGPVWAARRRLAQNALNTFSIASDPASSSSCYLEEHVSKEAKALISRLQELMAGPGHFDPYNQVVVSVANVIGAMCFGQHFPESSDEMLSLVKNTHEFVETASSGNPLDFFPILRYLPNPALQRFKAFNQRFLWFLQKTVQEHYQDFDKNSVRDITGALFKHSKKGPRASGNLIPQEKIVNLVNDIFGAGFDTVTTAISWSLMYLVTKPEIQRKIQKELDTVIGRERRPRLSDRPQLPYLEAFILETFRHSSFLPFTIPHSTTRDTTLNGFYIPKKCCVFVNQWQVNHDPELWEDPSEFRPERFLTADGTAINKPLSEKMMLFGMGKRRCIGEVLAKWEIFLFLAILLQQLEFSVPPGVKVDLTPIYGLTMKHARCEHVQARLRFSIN
U.S. Environmental Protection Agency [EPA]
National Institutes of Environmental Health Sciences [NIEHS]
National Toxicology Program [NTP]
U.S. Food and Drug Administration [FDA]
Cytochrome P450 (CYP) enzymes are membrane-bound hemeproteins that play a key role in metabolism of drugs and xenobiotics. Evaluation of the effect of chemicals on CYP isozymes is useful to minimize the adverse drug reactions and toxicities in drug development process. Tox21 chemicals were tested for their effect on CYP enzyme activities by using P450-Glo (TM) screening systems (Promega Corporation, Madison, WI). These systems provide a luminescent method containing proluciferin substrates and are converted to luciferin products by CYP isozymes. The luciferin products formed are detected with a luciferin detection reagent, and the amount of light produced is proportional to CYP activity. P450-Glo (TM) CYP1A2 screening system (Catalog. No. V9770) was used to detect the compounds that interfere in CYP1A2 activity. The positive control compound used for CYP1A2 assay is furafylline (Sigma-Aldrich, St. Louis, MO).
Tox21 Assay Protocol Summary:
Two ul of enzyme-substrate mix was dispensed into medium binding white/solid 1536-well plates (Greiner Bio-One North America Inc., Monroe, NC) using a BioRaptr Flying Reagent Dispenser (FRD, Beckman Coulter, Brea, CA). Compounds dissolved in DMSO and positive control (furafyllline) were transferred to the assay plates at 23 nl using a Pintool station (Wako, San Diego, CA). The assay plates were incubated at room temperature for 10 min. Then 2 ul of NADPH regeneration solution was added to each well of the assay plates using an FRD and incubated at room temperature for 1 h. The reaction was stopped by adding 4 ul of detection reagent using an FRD and after 20 min incubation at room temperature the luminescence signal was measured using a ViewLux plate reader (Perkin Elmer, Shelton, CT). Data were expressed as relative luminescence units.
Take `CC(Oc1ccc(Cl)cc1Cl)C(=O)O` (stereo not given): the Potency result is “inactive”. Regarding `Cc1ccc(N)cc1N`, the Potency was 30.9 µM (active) and 35.6 µM (active). Regarding `C1CC2OC2CC1C1CO1` (stereo not given), the Potency result is “inactive”. For `CCCCCCCCCl`, the Potency entry was “inactive”. Consider `Cn1cc(-c2ccccc2)c(=O)c(-c2cccc(C(F)(F)F)c2)c1`, for which the Potency is 19.5 µM (active) and 17.8 µM (active). Regarding `CCOC(=O)c1ccccc1C(=O)OCC`, the Potency was 3.22 µM (active) and 3.17 µM (active). In the case of `Clc1cccc(Cl)c1Cl`, the Potency result is “inactive”. For the compound `Cc1cc(Cl)ccc1O`, the Potency was 30.8 µM (active) and 31.7 µM (active).

On to `COC(=O)NC(=S)Nc1ccccc1NC(=S)NC(=O)OC`, for which the Potency is 31.7 µM (active).

For the compound `Clc1ccc(Cl)cc1`, the Potency entry is “inactive”. Consider `C=C(C)CCl`, for which the activity change, negative = inhibition is -9.56% [at 10.5 µM] (inactive).

As to `O=C(NC(=O)c1c(F)cccc1F)Nc1cc(Cl)c(OC(F)(F)C(F)C(F)(F)F)cc1Cl` (stereo not given), the Potency result is “inactive”. Consider `CCNc1nc(NC(C)C)nc(SC)n1`, for which the Potency was 8.02 µM (active) and 11.2 µM (active). For `COC(=O)c1ccccc1N`, the Potency was 34.4 µM (active) and 39.9 µM (active). With `O=c1[nH]c(=O)[nH]c(=O)[nH]1`, the Potency entry is “inactive”.

As for `OC(O)C(Cl)(Cl)Cl`, the Potency result is “inactive”. As for `CCN(CC)CCO`, the Potency entry was “inactive and 31.7 µM (active)”. Turning to `CC(C)C1(C)N=C(c2nc3ccccc3cc2C(=O)O)NC1=O` (stereo not given), the Potency result was “inactive”. On to `CCOP(OCC)OCC`, for which the Potency result is “inactive”.

`CC(NC(C)(C)C)C(=O)c1cccc(Cl)c1` (stereo not given): the Potency result was “inactive”.

With `Nc1ccc(Oc2ccc(N)cc2)cc1`, the Potency result is “inactive”. Turning to `C=CC(N)=O`, the Potency is 35.7 µM (active) and inactive.

Take `CCCC1COC(Cn2cncn2)(c2ccc(Cl)cc2Cl)O1` (stereo not given): the Potency was 20.4 µM (active) and 31.7 µM (active). For `CCCN(CCC)c1c([N+](=O)[O-])cc(C(F)(F)F)cc1[N+](=O)[O-]`, the Potency is 20 µM (active). `CC(=O)C=C(C)C`: the Potency result was “inactive”. As to `c1ccc2c(c1)oc1ccccc12`, the Potency result was “inactive and 10 µM (active)”. Consider `CCCCN(CC)C(=O)SCCC`, for which the Potency result is “inactive”.

`COc1ccc2c3c1O[C@H]1[C@@H](O)C=C[C@H]4[C@@H](C2)N(C)CC[C@@]341`: the Potency entry is “inactive”. Turning to `C=CCO`, the Potency result was “inactive”. Turning to `CCC[N+](=O)[O-]`, the Potency result is “inactive”.

With `CCCCCOC(=O)c1ccccc1C(=O)OCCCCC`, the Potency is 17.8 µM (active) and 8.94 µM (active). For the compound `CN(N=O)c1ccccc1`, the Potency result was “inactive”. For `CON(C)C(=O)Nc1ccc(Cl)c(Cl)c1`, the Potency was 1.42 µM (active) and 3.17 µM (active). Take `O=Cc1cccc(Oc2ccccc2)c1`: the Potency is 35.9 µM (active) and inactive.

On to `CC(C)NC(=O)N1CC(=O)N(c2cc(Cl)cc(Cl)c2)C1=O`, for which the Potency was 12.6 µM (active). As for `CC(C)N1C(=O)c2ccccc2NS1(=O)=O`, the Potency entry is “inactive”.

`CC(C)(C)C(O)(CCc1ccc(Cl)cc1)Cn1cncn1` (stereo not given): the Potency is 32.1 µM (active) and 28.3 µM (active). Regarding `c1ccc(OP(Oc2ccccc2)Oc2ccccc2)cc1`, the Potency result is “inactive”. Same read-out and setting: the value for `C1CN2CCN1CC2` was “inactive”; that for `CC(Br)C(=O)O` (stereo not given) was “inactive”.
